ClpP mod: qHTS Assay for Activators of ClpP; AID 651965, 2013; 1.9% of 340,000 active; Potency, µM (doses to about 57.5 µM), inactives show top-dose activity change, negative = active; ATP-dependent Clp protease proteolytic subunit (Bacillus subtilis (strain 168)), P80244; purified B. subtilis ClpP, FRET peptide cleavage, 20 min; active means well fitted falling curve with a large enough effect; inconclusive means small, poorly fitted or top-dose-only effect; inactive means no such curve, though single readings can be large or run the other way; further: the source files actives as falling curves though it sought activators and does not explain the sign; nearly all actives have a fitted effect of over 65% in size
Target sequence (P80244 whole entry, looked up): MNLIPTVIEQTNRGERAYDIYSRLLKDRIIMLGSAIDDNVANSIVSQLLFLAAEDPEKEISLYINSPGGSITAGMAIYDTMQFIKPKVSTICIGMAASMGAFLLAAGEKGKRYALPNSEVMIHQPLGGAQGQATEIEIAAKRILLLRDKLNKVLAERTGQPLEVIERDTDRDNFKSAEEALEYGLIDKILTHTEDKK
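ClpP 10 microg/mL final, pH 8 Tris/KCl buffer with BSA, glycerol, Tween-20; compound pinned in; FRET-FV substrate; RT 20 min; Ex320/Em430; ΔFRET vs ADEP 5.8 microM, DMSO, no enzyme.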
DT40 TDP1 no CPT: qHTS for Inhibitors of human tyrosyl-DNA phosphodiesterase 1 (TDP1): qHTS in cells in absence of CPT; DT40 Tdp1-/- hTDP1 cells, no CPT, ATP luminescence, 48 h; Potency, µM (series often up to 46.2 µM), inactives show at the top dose activity change, negative = growth inhibition, most hits filed as inhibitors; 15% of 420,000 active; AID 686978, 2013; further: on the % scale 0 is the no-effect control and ±100 the full control effect; nearly all actives have a fitted effect of over 55% in size
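Chicken DT40 Tdp1-/- cells complemented with human TDP1, screened without camptothecin (DMSO vehicle only), 400 cells/well. Compounds pin-transferred, cells incubated at 37 °C for at least 48 hr. Growth read as ATP-dependent luminescence (CellTiter-Glo, 30 min at RT).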
TDP1 inh: blocks human tyrosyl-DNA phosphodiesterase 1; recombinant TDP1, AlphaScreen DNA substrate cleavage; Q9NUW8; AID 485290; 0.28% of 350,000 active; Potency, µM (top dose mostly 130 µM), inactives show at the highest dose activity change, negative = inhibition, actives largely listed as inhibitors; further: on the % scale 0 is the no-effect control and ±100 the full control effect; nearly all actives have a fitted effect of over 40% in size
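Steps: enzyme plus compound, 15 min RT; add biotin/phosphotyrosine-FITC oligonucleotide (15 nM final), react 5 min; add donor/acceptor beads (10 ug/ml final), 10 min; read AlphaScreen. Tdp1 at 1 nM final.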
TDP1 cell CPT: growth inhibition of DT40 Tdp1-/-;hTDP1 cells with camptothecin (screen for TDP1 inhibitors); 12% of 420,000 active; Potency, µM (highest dose often 46.2 µM), without a hit: at the top dose activity change, negative = growth inhibition, most hits filed as inhibitors; chicken DT40 Tdp1-/-;hTDP1 cells + 20 nM CPT, ATP luminescence, 48 h; AID 686979; further: on the % scale 0 is the no-effect control and ±100 the full control effect; nearly all actives have a fitted effect of over 55% in size
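Chicken DT40 Tdp1-/- cells stably complemented with human TDP1 were seeded at 400 cells/well in medium containing 20 nM camptothecin, exposed to pin-transferred compounds, and grown at 37 °C for at least 48 hr. Viability was read as ATP luminescence.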
Numbers without * were called inactive; ? = inconclusive; . = no result given; ! = not confirmed by another sample; [ ] = another dose, or the depositor's remark. Compounds with a hit are over-represented: about 17% of the library has one in this group of screens. Unless noted, the call rests on the fitted dose curve; in most records, active means well fitted curve in the direction sought with a large enough effect; inconclusive means small, poorly fitted or top-dose-only effect, or another doubt; inactive means no such curve, though single readings can be large; an effect the other way counts as inactive or inconclusive. Potency means the concentration at half of the fitted maximal effect.

SMILES	ClpP mod	DT40 TDP1 no CPT	TDP1 inh	TDP1 cell CPT
CNc1cncc(-c2cccc(NS(C)(=O)=O)c2)n1	4%	?	.	?
COCC(=O)Nc1cccc(C(F)(F)F)c1	0%	-17%	1%	0%
COc1ccc(C(=O)N/N=C/c2sc3ccccc3c2O)cc1	2%	3.7µM*	11%	2.6µM*
CCOc1ccccc1NC1=C(OC)C(=O)C(Nc2ccccc2OCC)=C(OC)C1=O	2%	?	.	0%
COc1cccc(Nc2nc(C(N)c3ccccc3Cl)cs2)n1 (stereo not given)	-9%	15µM*	.	21µM*
Cc1cccc(C(=O)n2nc(-c3ccco3)nc2NCc2ccccc2)c1	1%	?	7%	?
c1ccc(-c2nnc3sc(CN4CCc5ccccc54)cn23)cc1	1%	?	-2%	21µM*
CCc1cccc(NC(=O)CC2Oc3ccc(C)cc3NC2=O)c1 (stereo not given)	-4%	0%	-2%	-9%
COCC(=O)N1CCC2(CC1)CCN(c1ccc(-c3ccccc3)cc1)CC2	.	0.21µM*	.	?
COc1cccc2sc(Nc3nc4ccc(NC(C)=O)cc4s3)nc12	1.1µM*	?	4%	?
CC1=CC(C)(C)Nc2ccc(OC(=O)CN3C(=O)c4cccc5cccc(c45)C3=O)cc21	-9%	2.6µM*	8%	2.9µM*
O=C1C(Cc2c[nH]c3ccccc23)NC(=S)N1C1CCCCC1 (stereo not given)	.	-26%	8%	-17%
CCOC(=O)Cc1c(C)nc2c(-c3ccc(OC)cc3)c(C)nn2c1C	1%	23µM*	5%	?
COc1cc(/C=N/NC(=O)c2ccc3nc[nH]c3c2)cc(OC)c1OC	.	-2%	3%	3%
COCCn1ccc2c(OCC(=O)Nc3ccccc3F)cccc2c1=O	3%	?	8%	?
COc1cc(N=C2C(=O)N3c4c(cccc42)C(C)=CC3(C)C)cc(OC)c1	1%	5.2µM*	9%	6.5µM*
Cc1ccc(N=c2c([N+](=O)[O-])nn(-c3ccc4c(c3)OCCO4)n2O)c(Cl)c1	.	.	6%	.
COc1ccc(N/N=C(\C#N)C(=N)N2CCCCC2)cc1	3%	?	7%	-13%
CCc1nn2c(=O)cc(COC(=O)c3cccc(NC(=O)COc4ccccc4F)c3)nc2s1	5%	?	-1%	18µM*
COc1ccc(C(=O)O)cc1S(=O)(=O)NC(C)C	0%	-2%	2%	8%
Cc1ccc2c(c1)C(=O)C(=O)N2CC(=O)Nc1ccccc1NC(=O)c1ccccn1	.	5.8µM*	-1%	5.2µM*
CC12CN3CC(C)(CN(C1)C3c1ccc3c(c1)OCO3)C2=O (stereo not given)	-4%	13%	5%	-2%
CSc1nc2ncncc2[nH]1	.	-10%	.	-8%
CCCCc1cc(=O)oc2cc(OCc3nn[nH]n3)c(Cl)cc12	28µM*	-5%	5%	6%
COc1ccc(NC(=O)N(C)C[C@H]2Oc3ccc(NC(=O)Cn4cnnn4)cc3C(=O)N([C@H](C)CO)C[C@@H]2C)cc1	-2%	3%	0%	4%
SMILES	ClpP mod	DT40 TDP1 no CPT	TDP1 inh	TDP1 cell CPT
Cc1ccc(S(=O)(=O)N(CC(=O)N2CCc3ccccc3C2)c2ccc(C)c(C)c2)cc1	4%	18µM*	5%[12.3 µM]	16µM*
CC1(C)CC2(C)CC(=O)C1C(C(=O)O)C2C(=O)O (stereo not given)	1%	6%	.	15%
CN(C)S(=O)(=O)N1CCC(N2CCN(Cc3ccc(F)cc3)C(=O)C2=O)CC1	-1%	7%	5%	0%
CC1(C)NC(=O)N(CC(O)CNC23CC4CC(CC(C4)C2)C3)C1=O (stereo not given)	28µM*	-7%	4%	-4%
Cn1cccc1/C=N/NC(=O)c1cccnc1	-1%	-6%	2%	3%
COC(=O)c1ccc(NC(=O)CC2C(=O)N(c3cccc(OC)c3)C(=O)N2Cc2cccc(OC)c2)cc1 (stereo not given)	1%	15µM*	6%	?
O=C(c1cccc(S(=O)(=O)N2CCOCC2)c1)N(Cc1ccc(F)cc1)Cc1ccco1	0%	18µM*	5%	?
CCOC(=O)C1=CN(Cc2cccc(F)c2)S(=O)(=O)NC1c1ccc(Br)cc1F (stereo not given)	-3%	?	-1%[56.1 µM]	21µM*
